The results in this text go back to ChEMBL document CHEMBL5308504, “Tm Shift (DSF) assay results for EUbOPEN Chemogenomics Library” (2023).

Molecules are shown by their SMILES.

Conditions in all cases: Compound concentration 20.0 uM, Protein concentration 2.0 uM, Result type QC Liability
Test [1] has as its target Tyrosine-protein kinase ABL1 (Homo sapiens) (UniProt P00519).
Test [2] has as its target Cyclin-dependent kinase 2 (Homo sapiens) (UniProt P24941).
Test [3] deals with Casein kinase I isoform delta (Homo sapiens) (UniProt P48730).
Sequence of Casein kinase I isoform delta (Homo sapiens) (P48730 whole entry, looked up, canonical isoform): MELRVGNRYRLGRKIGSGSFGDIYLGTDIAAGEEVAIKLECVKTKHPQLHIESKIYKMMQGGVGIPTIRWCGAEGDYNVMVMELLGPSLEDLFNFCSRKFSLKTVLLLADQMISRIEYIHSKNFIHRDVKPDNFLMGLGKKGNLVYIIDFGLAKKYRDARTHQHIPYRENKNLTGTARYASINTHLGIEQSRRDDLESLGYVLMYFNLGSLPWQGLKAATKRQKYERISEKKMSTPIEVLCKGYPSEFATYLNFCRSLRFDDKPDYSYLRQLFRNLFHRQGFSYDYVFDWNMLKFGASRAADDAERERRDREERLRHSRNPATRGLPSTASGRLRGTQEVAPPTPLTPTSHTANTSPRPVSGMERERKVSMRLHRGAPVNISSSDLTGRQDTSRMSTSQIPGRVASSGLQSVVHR
The target in test [4] is Glycogen synthase kinase-3 beta (Homo sapiens) (UniProt P49841).
Sequence of Glycogen synthase kinase-3 beta (Homo sapiens) (P49841 whole entry, looked up): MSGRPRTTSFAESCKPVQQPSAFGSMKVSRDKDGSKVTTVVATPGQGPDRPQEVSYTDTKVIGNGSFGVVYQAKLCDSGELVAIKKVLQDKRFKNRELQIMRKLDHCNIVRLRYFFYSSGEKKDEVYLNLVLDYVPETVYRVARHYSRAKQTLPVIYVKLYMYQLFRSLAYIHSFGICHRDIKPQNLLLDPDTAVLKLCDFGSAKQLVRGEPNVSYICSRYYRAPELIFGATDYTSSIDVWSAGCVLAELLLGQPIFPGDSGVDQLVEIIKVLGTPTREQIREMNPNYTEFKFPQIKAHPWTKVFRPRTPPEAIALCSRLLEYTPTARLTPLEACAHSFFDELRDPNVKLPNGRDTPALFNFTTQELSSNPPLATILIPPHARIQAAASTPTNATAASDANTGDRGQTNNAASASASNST
Test [5] deals with Mitogen-activated protein kinase 1 (Homo sapiens) (UniProt P28482).
Sequence of Mitogen-activated protein kinase 1 (Homo sapiens) (P28482 whole entry): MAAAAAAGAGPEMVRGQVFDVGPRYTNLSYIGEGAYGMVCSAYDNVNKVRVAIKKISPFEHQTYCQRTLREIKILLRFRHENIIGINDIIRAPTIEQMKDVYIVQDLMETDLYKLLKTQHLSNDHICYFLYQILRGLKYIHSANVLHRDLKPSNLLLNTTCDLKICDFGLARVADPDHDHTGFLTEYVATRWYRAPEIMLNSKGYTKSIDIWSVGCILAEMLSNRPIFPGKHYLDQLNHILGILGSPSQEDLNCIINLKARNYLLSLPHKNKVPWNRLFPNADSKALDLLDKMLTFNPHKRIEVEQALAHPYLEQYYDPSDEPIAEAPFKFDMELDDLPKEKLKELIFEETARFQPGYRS
For test [6], the target named is T1, Aurora kinase A (Homo sapiens) (UniProt O14965).
T1 sequence (whole entry): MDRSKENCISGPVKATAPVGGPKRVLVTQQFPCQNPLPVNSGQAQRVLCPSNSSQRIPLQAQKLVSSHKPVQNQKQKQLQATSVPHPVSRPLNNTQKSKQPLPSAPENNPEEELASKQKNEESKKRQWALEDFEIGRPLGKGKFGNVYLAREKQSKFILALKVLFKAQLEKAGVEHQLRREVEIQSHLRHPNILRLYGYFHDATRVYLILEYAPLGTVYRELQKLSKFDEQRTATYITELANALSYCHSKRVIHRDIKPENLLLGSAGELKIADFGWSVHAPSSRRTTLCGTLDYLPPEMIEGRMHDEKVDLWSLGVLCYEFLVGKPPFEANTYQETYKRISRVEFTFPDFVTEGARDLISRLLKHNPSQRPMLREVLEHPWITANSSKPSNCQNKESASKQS

Sequence of Tyrosine-protein kinase ABL1 (Homo sapiens) (P00519 whole entry): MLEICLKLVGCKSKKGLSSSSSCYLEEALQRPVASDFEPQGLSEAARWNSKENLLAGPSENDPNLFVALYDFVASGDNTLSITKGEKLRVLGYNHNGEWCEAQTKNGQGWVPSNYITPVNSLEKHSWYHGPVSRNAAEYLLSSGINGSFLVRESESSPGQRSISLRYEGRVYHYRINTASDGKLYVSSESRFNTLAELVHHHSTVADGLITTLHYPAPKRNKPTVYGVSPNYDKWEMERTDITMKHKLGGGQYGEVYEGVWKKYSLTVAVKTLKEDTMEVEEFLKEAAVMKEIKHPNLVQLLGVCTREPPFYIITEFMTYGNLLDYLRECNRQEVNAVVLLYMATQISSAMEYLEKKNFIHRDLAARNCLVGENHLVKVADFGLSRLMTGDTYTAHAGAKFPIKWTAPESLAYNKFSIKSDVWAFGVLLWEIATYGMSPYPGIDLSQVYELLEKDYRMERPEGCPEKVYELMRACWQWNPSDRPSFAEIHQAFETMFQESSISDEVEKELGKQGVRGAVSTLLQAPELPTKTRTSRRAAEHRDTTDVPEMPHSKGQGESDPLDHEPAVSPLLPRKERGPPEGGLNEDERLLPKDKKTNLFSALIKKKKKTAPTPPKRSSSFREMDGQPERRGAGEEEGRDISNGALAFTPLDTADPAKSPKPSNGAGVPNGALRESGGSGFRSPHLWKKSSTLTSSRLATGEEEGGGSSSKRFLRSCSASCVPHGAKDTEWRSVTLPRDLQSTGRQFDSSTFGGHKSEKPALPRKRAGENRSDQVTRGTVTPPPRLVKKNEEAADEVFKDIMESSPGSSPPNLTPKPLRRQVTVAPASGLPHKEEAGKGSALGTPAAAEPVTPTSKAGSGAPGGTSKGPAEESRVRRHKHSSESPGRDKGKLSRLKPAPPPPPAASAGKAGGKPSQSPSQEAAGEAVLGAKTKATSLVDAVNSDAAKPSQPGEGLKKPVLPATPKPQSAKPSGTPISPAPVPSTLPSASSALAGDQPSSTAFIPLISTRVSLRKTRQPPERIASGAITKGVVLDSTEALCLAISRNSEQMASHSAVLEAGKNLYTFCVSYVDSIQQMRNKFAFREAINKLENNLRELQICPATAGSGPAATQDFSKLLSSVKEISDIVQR

As usually defined, the ΔTm is the shift of the melting midpoint relative to a reference. For the compound `CS(C)(=O)=Nc1ccc(-c2ccc(-c3nc4[nH]c(O[C@@H]5CO[C@H]6[C@@H]5OC[C@H]6O)nc4cc3Cl)cc2)cc1`, the ΔTm in test [1] is 1.8 °C; in test [2] it was 0.06 °C; in test [3] it was 0.3 °C; in test [4], -0.22 °C; in test [5] it was 0.83 °C; in test [6], 0.34 °C.
Consider `CCOC(=O)c1ccc(CN(Cc2ccc(-c3cccc(S(C)(=O)=O)c3)cc2)S(=O)(=O)c2c(C)cc(C)cc2C)o1`, for which the ΔTm in test [1] was -2.07 °C; in test [2] it was -2 °C; in test [3], -1.52 °C; in test [4] it was -0.28 °C; in test [5] it was -3 °C; in test [6], -3.1 °C.
As to `O=C(Cc1ccccc1[N+](=O)[O-])Nc1ccc(-c2ccc(C(O)(C(F)(F)F)C(F)(F)F)cc2F)cc1`, the ΔTm was 0.67 °C in test [1]; 2.11 °C in test [2]; -0.86 °C in test [3]; -0.71 °C in test [4]; -0.87 °C in test [5]; -1.59 °C in test [6].
With `COC[C@@H](C)N[C@H]1CC[C@H](Nc2cc(-c3cccc(NCC4(C#N)CCOCC4)n3)c(Cl)cn2)CC1`, the ΔTm in test [1] is 0.33 °C; in test [2], -1.43 °C; in test [3] it was 0.03 °C; in test [4], -0.08 °C; in test [5], 0.43 °C; in test [6], 0.38 °C.
In the case of `CNC(=O)c1c(F)cccc1Nc1nc(Nc2cc3c(cc2OC)CCN3C(=O)CN(C)C)nc2[nH]ccc12`, the ΔTm in test [1] was -0.29 °C; in test [2], 0.06 °C; in test [3] it was 1.14 °C; in test [4], -0.64 °C; in test [5] it was 1 °C; in test [6] it was 0.07 °C.
With `C=CC1C[C@]1(NC(=O)[C@@H]1C[C@@H](Oc2cc(-c3csc(NC(=O)C(C)C)n3)nc3c(Br)c(OC)ccc23)CN1C(=O)[C@@H](NC(=O)OC1CCCC1)C(C)(C)C)C(=O)O` (stereo not given in full), the ΔTm in test [1] was 0.33 °C; in test [2] it was 0.56 °C; in test [3], 0 °C; in test [4] it was -2.17 °C; in test [5] it was -1.13 °C; in test [6], 0.81 °C.
As for `CCCCCCCC/C=C\CCCCCCCC(=O)NCCO`, the ΔTm in test [1] is -1.47 °C; in test [2], -0.92 °C; in test [3] it was -0.85 °C; in test [4] it was -2.08 °C; in test [5], -1.79 °C; in test [6], -2.91 °C.
Consider `N[C@@H]1CCCN(c2c(/C=C3\SC(=O)NC3=O)cccc2-c2ccccc2)C1`, for which the ΔTm was -0.18 °C in test [1]; 2.37 °C in test [2]; 0.88 °C in test [3]; 3.72 °C in test [4]; 0.64 °C in test [5]; -0.48 °C in test [6].
Take `CCOc1cc(CC(=O)N[C@@H](CC(C)C)c2ccccc2N2CCCCC2)ccc1C(=O)O`: the ΔTm was -0.58 °C in test [1]; 0.05 °C in test [2]; -0.05 °C in test [3]; 0.38 °C in test [4]; -0.15 °C in test [5]; -0.16 °C in test [6].
As to `CCN1C(=O)N(c2c(F)c(OC)cc(OC)c2F)Cc2cnc3[nH]c(CN4CCOCC4)cc3c21`, the ΔTm in test [1] was 0.38 °C; in test [2], 6.96 °C; in test [3], 0.58 °C; in test [4], -0.33 °C; in test [5], 0.45 °C; in test [6] it was 1.85 °C.
Consider `CC(C)c1cnc(NC(=O)Cc2ccccc2)s1`, for which the ΔTm in test [1] was 1.04 °C; in test [2] it was 4.66 °C; in test [3], 2.55 °C; in test [4], 3.64 °C; in test [5], 0.91 °C; in test [6], -0.53 °C.
Turning to `COc1ccc(S(=O)(=O)N2CCOCC2)cc1Nc1ccc2c(n1)N(C1CCOCC1)[C@H](C)C(=O)N2C`, the ΔTm in test [1] is -0.18 °C; in test [2], 0.41 °C; in test [3], -0.08 °C; in test [4] it was -0.48 °C; in test [5], -0.88 °C; in test [6], 0.03 °C.
For the compound `COc1c(OCCCN2CCOCC2)ccc2c1N=C(NC(=O)c1cnc(N)nc1)N1CCN=C21`, the shift in melting temperature (ΔTm) was 0.09 °C in test [1]; 0.39 °C in test [2]; 0.2 °C in test [3]; -1.01 °C in test [4]; 0.14 °C in test [5]; -0.67 °C in test [6].
For the compound `CCNc1ccc(-c2nn(-c3ccccc3C)c3c2C(C)Cc2nc(NC(=O)OC)sc2-3)cn1` (stereo not given), the ΔTm was 0.34 °C in test [1]; 0.64 °C in test [2]; 0.19 °C in test [3]; -0.97 °C in test [4]; -0.13 °C in test [5]; 1.08 °C in test [6].
On to `O=C(O)CCCN1CCC[C@H]1COc1ccc(Oc2ccc(Cl)cc2)cc1`, for which the ΔTm in test [1] was 0.14 °C; in test [2] it was 0.25 °C; in test [3] it was -0.11 °C; in test [4], -0.15 °C; in test [5] it was -0.08 °C; in test [6] it was -0.43 °C.
